# Compound activity as filed in PubChem BioAssay.
# FBPA Giardia inh = inhibitors of Giardia lamblia fructose-1,6-bisphosphate aldolase. Potency, µM (top dose mostly 59.6 µM), actives largely listed as inhibitors. A8B2U2. 290,000 compounds, 0.71% hits. purified Giardia FBPA. AID 2451; further: nearly all actives have a fitted effect of over 55% in size
# Target sequence (A8B2U2 whole entry, looked up): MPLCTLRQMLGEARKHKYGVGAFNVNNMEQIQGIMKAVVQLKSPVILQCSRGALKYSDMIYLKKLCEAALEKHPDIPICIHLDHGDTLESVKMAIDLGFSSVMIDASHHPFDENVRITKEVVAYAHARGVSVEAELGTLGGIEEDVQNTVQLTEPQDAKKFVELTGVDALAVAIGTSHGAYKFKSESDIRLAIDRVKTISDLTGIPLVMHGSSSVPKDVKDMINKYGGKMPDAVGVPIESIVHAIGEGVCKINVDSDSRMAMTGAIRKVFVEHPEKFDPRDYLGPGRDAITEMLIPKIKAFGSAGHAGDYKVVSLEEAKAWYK
#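 Giardia FBPA (40 nM reagent) was preincubated 10 min at RT with compound (up to 57.5 uM final), then substrate plus GAPDH/TPI/NAD/arsenate coupling system with diaphorase/resazurin was added; resorufin fluorescence (525/598 nm) was read after 20 min.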
# Tb PYK inh = T. brucei pyruvate kinase inhibition; TbPYK enzyme, Kinase-Glo Plus ATP luminescence, 45 min; Potency, µM (top dose mostly 76.8 µM), most hits filed as inhibitors; 410,000 compounds, 0.12% hits; AID 624173; further: nearly all actives have a fitted effect of over 50% in size
#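 Enzyme and substrate buffer are dispensed first and compound is pin-transferred. ADP at 130 uM final then starts the reaction, which runs 45 min at room temperature. Detection reagent is added for 10 min before luminescence is imaged.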
# LmPK inhibitor = inhibitors of Leishmania mexicana pyruvate kinase. purified LmPK, Kinase-Glo ATP luminescence, 1 h. Potency, µM (highest dose often 57.5 µM), actives largely listed as inhibitors. 290,000 compounds, 0.37% hits
#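 In 50 mM imidazole pH 7.2 with 7 mM MgCl2, LmPK (0.1 nM) turned over PEP (0.5 mM) and ADP (0.1 mM) for 1 h at room temperature. Luciferase read-out of ATP.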
# Shiga inhibitor = blocks Shiga toxin action in Vero cells | 290,000 compounds, 9.2% hits | Vero cells, Shiga toxin protein synthesis inhibition reporter | inhibition, % at 38.7 µM; in the data active means inhibition mostly above about 28%, no sharp cut-off; inactive means mostly below about 43%
# RE007 growth inh = less growth of the S. pombe RE007 Vpr strain; S. pombe RE007 Vpr strain, BacTiter-Glo ATP luminescence, 24 h; Potency, µM (top dose mostly 92.2 µM), usual class: inhibitors; 360,000 compounds, 0.21% hits; active means well fitted falling curve with a large enough effect; inconclusive means small, poorly fitted or top-dose-only effect; inactive means no such curve, though single readings can be large or run the other way; further: nearly all actives have a fitted effect of over 50% in size
#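 Fission yeast strain RE007, carrying one chromosomally integrated HIV-1 vpr copy, was seeded at OD 0.01 in PMG+AL medium with 23 nL pinned compound. After 24 h at 30 °C and 99% humidity, viability was read by BacTiter-Glo luminescence.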
# CHX counter = counter-screen for Shiga toxin inhibitors: cycloheximide protein synthesis inhibition | cell reporter, cycloheximide protein synthesis inhibition counterscreen | max response, % | 300,000 compounds, 12% hits; in the data active means max response mostly above about 13%, no sharp cut-off; inactive means mostly below about 14%; further: read at 38.3 µM for the half of the compounds with a filed dose
# A number is an active result; - = inactive; ? = inconclusive; . = no result shown; [ ] = remark or other dose. This excerpt belongs to a sample that is enriched for hits. Unless noted, the call rests on the fitted dose curve; in most records, active means well fitted curve in the direction sought with a large enough effect; inconclusive means small, poorly fitted or top-dose-only effect, or another doubt; inactive means no such curve, though single readings can be large; an effect the other way counts as inactive or inconclusive.
SMILES,FBPA Giardia inh,Tb PYK inh,LmPK inhibitor,Shiga inhibitor,RE007 growth inh,CHX counter
Cc1cccc(OCCCSc2nc3ccccc3[nH]2)c1,-,-,-,-,45µM,-
COc1ccc(-c2cc(O)cc(O)c2)cc1,-,-,-,50,-,33
C=C1CCC[C@]2(C)C[C@H]3OC(=O)C(CNCCN(C)C)[C@H]3CC12 (some centres undefined),-,-,-,-,-,-
CSc1nc(N)nc(SCCS(=O)(=O)c2ccc(Cl)cc2)c1C#N,-,-,-,-,-,-
Cc1nn(CCc2n[nH]c(=S)n2-c2cccc(Cl)c2)c(C)c1[N+](=O)[O-],-,?,8.9µM,-,-,-
Cc1c([N+](=O)[O-])cc(C(=O)Nc2ccc3ncccc3c2)cc1[N+](=O)[O-],-,-,-,.,-,-
CC(C)(C)C(=O)OCc1nc(-c2ccc(Cl)cc2)cs1,-,-,-,69,-,59
Cn1nccc1C(=O)Nc1sc2c(c1C(N)=O)CCCC2,-,-,-,58,-,31
Cc1cccc(C(=O)NC(=S)NNC(=O)Cc2ccccc2)c1,?,?,-,-,-,-
Cc1c(C(=O)NC2CCN(Cc3ccccc3)C2)oc2c(Cl)cccc12 (centres undefined),-,-,-,-,-,-
O=C(N/N=C/c1ccc2c(c1)OCO2)c1cc2ccccc2o1,-,-,-,-,-,12
Cc1ccc(F)c(C2C3C=CCCC3(C)C(=O)N2Cc2ccccc2)c1 (centres undefined),-,.,.,-,.,-
O=C1C(N2CCOCC2)=C(n2nnc3ccccc32)C(=O)c2ccccc21,?,-,-,-,-,45.2
Nc1nc2ncc(C(=O)c3cc(F)ccc3O)cc2s1,-,-,-,-,-,-
CCN(Cc1ccccc1)c1ncnc2c1cnn2-c1ccc(F)cc1,.,-,.,.,.,.
Cc1nc(CC(=O)c2ccc(O)cc2O)cs1,-,?,-,-,-,-
O=C(Nc1nc2ccccc2c(=O)s1)c1ccco1,-,-,-,-,?,-
Cc1cc(=O)oc2cc(O[C@@H]3O[C@H](C(=O)O)[C@@H](O)[C@H](O)[C@H]3O)ccc12,-,.,.,.,.,.
Cc1nn(C)cc1/C=C/C(=O)c1ccc(O)cc1,-,-,-,40,-,38
N/C(=N\OC(=O)Cc1ccccc1)c1ccc([N+](=O)[O-])cc1,-,-,-,42,-,30
O=C(O)c1cccc(NC(=O)c2ccc3c(c2)C(=O)N(C2CCCCC2)C3=O)c1,-,-,-,108,-,44
O=C(O)COc1ccc(NC(=O)c2ccc3c(c2)C(=O)N(C2CCCCC2)C3=O)cc1,.,-,-,-,-,-
COc1ccc(NC(C)=O)cc1S(=O)(=O)Nc1ccccc1C(=O)NCCc1ccccc1,.,-,-,89.4,-,43.9
Cn1nccc1C(=O)Nc1nnc(C2CC2)s1,.,-,-,-,-,-
O=C(Nc1ncc(Cc2cccc(C(F)(F)F)c2)s1)c1ccc(-c2cccc([N+](=O)[O-])c2)o1,-,-,-,-,-,-
SMILES,FBPA Giardia inh,Tb PYK inh,LmPK inhibitor,Shiga inhibitor,RE007 growth inh,CHX counter
Cc1ccc(NC(=O)COC(=O)c2ccc(Cl)nc2)cc1S(=O)(=O)N1CCCCC1,.,-,.,.,-,.
O=C(Nc1ccc2[nH]c(=O)[nH]c2c1)c1cc(F)c(F)cc1Cl,-,-,-,-,-,-
O=C(Oc1ccc(Cl)cc1)N1CCCCC1,-,-,-,49.0,?,34.9
CCN(C(=O)CSc1nc2cc(S(=O)(=O)N(CC)CC)ccc2n1CC)C1CCS(=O)(=O)C1 (centres undefined),.,-,.,.,-,.
COc1ccc(CCNC(=O)c2nonc2N)cc1,-,-,-,46,-,21
CCOc1ccc2nc(SCC)[nH]c2c1,-,-,-,125,-,54
O=C1CC(=O)N(c2ccccc2)C(=O)N1c1ccccc1,-,-,-,-,-,16.9
COc1ccc2c(c1)CC=C1C2CCC2(C)C(=O)C(=NO)CC12 (centres undefined),.,-,.,.,-,.
NCCCCC(NC(=O)C1CCCN1C(=O)C1CSSCC(N)C(=O)NC(Cc2ccccc2)C(=O)NC(Cc2ccccc2)C(=O)NC(CCC(N)=O)C(=O)NC(CC(N)=O)C(=O)N1)C(=O)NCC(N)=O (centres undefined),.,-,.,.,.,.
COc1ccc(NC(C)=O)cc1S(=O)(=O)NC(Cc1ccccc1)C(=O)NCc1ccccc1C (centres undefined),-,-,-,-,-,15.5
COc1ccc(CCNC(=O)c2ccccc2NS(=O)(=O)c2cc(C(=O)O)ccc2OC)cc1,-,-,-,-,-,-
CCN(c1ccccc1)S(=O)(=O)c1ccc(Cl)c(NC(=O)Nc2ccc(Cl)cc2C#N)c1,-,-,-,46.7,-,30.0
CN(C(=O)CO)c1c(I)c(C(=O)NCC(O)CO)c(I)c(C(=O)NCC(O)CO)c1I (centres undefined),.,-,.,.,.,.
Cn1ccc(C(=O)Nc2sc3c(c2C(N)=O)CCCCC3)n1,.,?,-,99,-,57
COc1ccc(CSCCc2n[nH]c(=S)n2-c2ccccc2)cc1,-,3.2µM,-,-,-,-
CC(C)CSc1nc2ccccc2[nH]1,-,-,-,94,-,45
CC(C)(C)OC(=O)N1CCC(c2c(C(=O)N3CCN(c4ccccn4)CC3)cnn2-c2cccc(F)c2)CC1,.,-[15.4 µM],.,.,.,.
CC(=O)c1c(C)nc2nc(-c3ccccc3)nn2c1C,.,-,.,.,.,.
Cc1ccc([N+](=O)[O-])cc1S(=O)(=O)Nc1cccc(S(=O)(=O)NC2=NCCC2)c1,.,-,.,.,-,.
CCOC(=O)c1ccc(NC(=O)c2cc(F)c(F)cc2Cl)cc1,-,-,-,-,-,18
O=C(NC(=S)Nc1ccc(Cc2ccncc2)cc1)c1ccccc1F,-,-,-,-,-,24.4
Cc1ccc(C2=CC(c3ccccc3F)n3c(nc4ccccc43)N2)cc1C (centres undefined),.,-,.,.,.,.
CCOc1ccc(OCCSc2nc3ccccc3[nH]2)cc1,-,-,-,-,-,-
CC(C)Cc1nc(SCC(=O)N2CCCC2)c2c(=O)n(C)c(=O)n(C)c2n1,.,-,-,-,-,-
Cc1nc2ccc(-c3ccccc3)cc2o1,-,-,-,-,-,53.5
SMILES,FBPA Giardia inh,Tb PYK inh,LmPK inhibitor,Shiga inhibitor,RE007 growth inh,CHX counter
CCOc1ccc(CCNC(=O)CCc2cn(Cc3ccc(C)cc3)c3ccccc23)cc1,.,-,.,.,.,.
Cc1ccccc1-c1cnc(C(O)c2ccc(-c3ccccc3)cc2)[nH]1 (centres undefined),.,-,.,.,-[18.4 µM],.
Cc1nc2cc(Cc3ccccc3)ccc2o1,.,-,.,.,-,.
O=C(CCNc1ccc(Cc2ccncc2)cc1)c1cccc([N+](=O)[O-])c1,-,-,-,-,35.5µM,-
Cc1cccc(-c2nnc(SCC(=O)N3CCOCC3)o2)c1,-,-,-,71,-,21
O=C(CSc1nnc(-c2ccc(OC(F)F)cc2)o1)N1CCOCC1,-,-,-,82,-,21
Cc1ccc(-n2nc3ccc(N)cc3n2)cc1C,-,-,-,.,?,44
NC(N)=NS(=O)(=O)c1ccc(NC(=S)NC(=O)Cc2ccc(Cl)cc2)cc1,-,-,-,-,-,-
Cc1nc(CC(=O)c2ccc(O)c(C)c2O)cs1,-,-,-,47,-,9.7
COc1ccc(-c2nnc(SCc3nc4ccccc4c(=O)[nH]3)o2)cc1,-,-,-,63,-,41
Cc1ccc(-n2sc3ccccc3c2=O)cc1,?,7.9µM,20µM,-,6.3µM,18
